HCV inhibitor – HCV inhibition | hit rate 3.4% among 340,000 | Potency, µM (titrated, usually from 41.8 µM), without a hit: top-dose activity change, negative = inhibition, usual class: inhibitors | AID 651820 | Huh7.5.1 HCVcc-Cre infection, luciferase reporter, 44 h; also: potency is read from the fitted curve at half-maximal effect; % is scaled to controls: 0 for no effect and ±100 for the full control effect
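Infectious HCVcc-Cre (~0.5 moi) was added to cells just after compound, with cells seeded 4 h earlier at 1,000 per well. Luciferase activity after 44 h culture reported infection; substrate was incubated 15 min at room temperature before reading.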
HCMV antiviral – blocks human cytomegalovirus replication | HFF cells, HCMV-luciferase reporter, 72 h; hits give low values | activity change, negative = inhibition, % at 57.5 µM | hit rate 4.5% among 410,000 | AID 1259415; in the data active = activity change below about -60%; inconclusive = no clear call, values can overlap the other calls; inactive = above about -39%; also: % is scaled to controls: 0 for no effect and ±100 for the full control effect
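Cell-based, HFFs, 1000 cells/well, 16 h 37C; cpds in DMSO + HCMV-luc, MOI 1 PFU/cell; 72 h 37C; OneGlo luminescence after 5 min RT; norm. to buffer vs Salinomycin 10uM.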
Pf growth 48h – inhibits P. falciparum growth in the first generation, 48 h | P. falciparum luciferase growth in erythrocytes, 48 h | Potency, µM (highest dose often 28.7 µM), without a hit: top-dose activity change, negative = inhibition, actives largely listed as inhibitors | hit rate 5.9% among 310,000 | AID 504832; also: potency is read from the fitted curve at half-maximal effect; % is scaled to controls: 0 for no effect and ±100 for the full control effect
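A one-generation exposure of luciferase-tagged malaria parasites in RPMI 1640/Albumax erythrocyte culture, 37 C and 5% CO2. Inhibition is inferred from decreased luminescence after adding detection reagent.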
Pf growth 96h – P. falciparum growth inhibition at 96 hours; P. falciparum luciferase reporter growth, 96 h; Potency, µM (series often up to 28.7 µM), without a hit: at the highest dose activity change, negative = inhibition, actives largely listed as inhibitors; hit rate 6.9% among 320,000; AID 504834; also: potency is read from the fitted curve at half-maximal effect; % is scaled to controls: 0 for no effect and ±100 for the full control effect
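Two-generation exposure (96 h) targets delayed-death phenotype. Reporter parasites carrying integrated firefly luciferase, in red cells at 2% hematocrit and 0.05% parasitemia final, kept at 37 C, 5% CO2; luminescence loss indicates inhibition.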
Shiga inhibitor – inhibitors of Shiga toxin in Vero cells; inhibition, % at 38.7 µM; Vero cells, Shiga toxin protein synthesis inhibition reporter; AID 2315; hit rate 9.2% among 290,000; in the data active = inhibition mostly above about 28%, no sharp cut-off; inactive = mostly below about 43%; also: 0% is about no effect
Cycloheximide cs – affects cycloheximide protein synthesis inhibition readout, counter-screen | max response, % | hit rate 12% among 300,000 | cell reporter, cycloheximide protein synthesis inhibition counterscreen; in the data active = max response mostly above about 13%, no sharp cut-off; inactive = mostly below about 14%; also: read at 38.3 µM for the half of the compounds with a filed dose; 0% is about no effect
* marks the source's active call; other numbers are inactive results; ? = inconclusive; · = not tested or not shown; [ ] = remark or other dose. Only some compounds are listed: those with a hit (about 21% of all), similar ones and a draw of the others. Unless noted, calls follow the shape of the dose curve; as a rule, active = well fitted inhibition curve with a large enough effect; inconclusive = small, poorly fitted or top-dose-only effect, or another doubt; inactive = no such curve, though single readings can be large or run the other way.

SMILES | HCV inhibitor | HCMV antiviral | Pf growth 48h | Pf growth 96h | Shiga inhibitor | Cycloheximide cs
Nc1ccc(-c2nc3ncccc3o2)c(Cl)c1 | 3% | 103 | 40% | 4% | 60* | 31*
O=C(Nc1ccccc1)C1=C[C@@H](c2ccc(C(F)(F)F)cc2)C[C@@H](OCCCCO)O1 | 13% | -10 | · | · | · | ·
Nc1ccc(S(=O)(=O)c2ccc(N)nc2)cc1 | 21% | -11 | · | · | · | ·
COc1ccc(Cl)cc1NC(=O)CSc1nc(-c2ccccc2)c2ccccc2n1 | · | -15 | · | · | · | ·
C=CCN(c1ccccc1Cl)S(=O)(=O)c1cc(C(=O)N2CCCC2)ccc1Cl | -21% | 0 | ? | 0% | -4 | -2
COC(=O)c1cc2ccsc2n1Cc1nc(-c2cccc(Cl)c2)oc1C | -12% | 5 | · | 4.1µM* | -20 | -6
CN1C(=O)c2ccc(NC(=O)c3ccc(N4CCCCC4)c([N+](=O)[O-])c3)cc2C1=O | 9% | 23 | 10% | -9% | -1 | -2
CCOc1ccc(NC(=O)CN(C)C(=O)c2ccccc2OCc2cccc(C)c2)cc1OCC | 10µM* | 0 | ? | ? | · | ·
O=C(O)c1cc([N+](=O)[O-])ccc1Oc1ccccc1 | 8% | -22 | · | · | · | ·
O=C(O)CN1CCN(Cc2ccccc2F)C1=O | 5% | 11 | 30% | 8% | 2 | -6
S=C(NCCc1ccccn1)Nc1ccc(Cl)c(Cl)c1 | 4% | -38 | -6% | ? | 41* | 2
Cc1cc(Cl)ccc1NC(=O)CCCn1nc(C)c2c(C)n(-c3ccccc3)nc2c1=O | · | 15 | · | · | · | ·
CCN(CC)CCNC(=O)CCn1c(=O)c2cccn2c2cccnc21 | · | 1 | · | · | · | ·
COc1cccc2c(=O)c(SC(F)(F)C(F)C(F)(F)F)c(C)[nH]c12 (configuration not stated) | ? | 6 | 6.6µM* | 3.7µM* | 52* | 33
CCCCOc1ccc(CNC(=O)C2COc3ccc(OC)cc3C2)cc1 (configuration not stated) | · | 11 | · | · | · | ·
Cc1ccc(-c2cc(N)n(-c3ccccc3)n2)cc1 | -9% | 77 | 101% | 138% | 80* | 66*
COc1ccc(OC)c(-c2nn(-c3ccccc3)cc2C(=O)NCC(c2ccco2)N2CCCC2)c1 (configuration not stated) | -17% | -33 | 9.3µM* | ? | · | ·
CCn1cc(CN2CCc3c([nH]c4ccccc34)C2c2cccc(O)c2)c(C)n1 (configuration not stated) | -10% | 27 | -17% | -1% | -2 | -1
COc1ccc(CNS(=O)(=O)c2ccc(C3CNC(=O)C3)cc2)cc1 (configuration not stated) | 3.2µM* | 35 | 1% | -1% | 2 | -3
O=C(c1ccc(S(=O)(=O)N2CCCCCC2)cc1)N1CCN(c2ccccn2)CC1 | 0% | -13 | 13µM* | · | 5 | -1
CN(CC(=O)Nc1ccccc1C(F)(F)F)C(=O)C1CCN(S(=O)(=O)c2ccc3c(c2)OCCO3)CC1 | 8% | -6 | ? | -1% | · | ·
O=C(CCN1CCOCC1)NCc1ccccc1 | 13% | 5 | 6% | 2% | · | 3
COc1ccc(NC(=O)c2csc3c2CCCC3)cc1 | 6% | 117 | 174% | 244% | 72* | 51*
CC(Oc1ccccc1)C(=O)Nc1ccc(C(N)=O)cc1 (configuration not stated) | -13% | 8 | 5% | 45% | 1 | 10
Cc1ccc(CSc2nc3ncccc3[nH]2)cc1 | -2% | 73 | 43% | 0% | 64* | 20*
CCN(CC)S(=O)(=O)c1ccc(Nc2ccc(-c3ccc4c(c3)OCCO4)nn2)cc1 | ? | -3 | -1% | ? | 11 | 10
O=C(/C=C\c1ccc(-c2ccccc2)o1)c1ccccc1 | 15% | 27 | 115% | -8% | 110* | 42*
CCc1ccccc1-n1nnc(-c2nsc(NC(=O)c3ccc(C)c(C)c3)n2)c1C | · | -92* | · | · | · | ·
Cc1ccc(S(=O)(=O)NCCCCC(NC(=O)OC(C)(C)C)C(=O)O)cc1 (configuration not stated) (tested in a mixture with another compound) | -16% | 3 | -5% | · | -2 | -2
CCCCCCCC(=O)Oc1ccc(C(=O)Nc2cc(C)on2)cc1 | 1% | 79 | 99% | 43% | 13 | 25

Compound activity (PubChem)
